ALDH1A1 block: ALDH1A1 (human) enzyme inhibition. P00352. Purified ALDH1A1, NADH fluorescence, propionaldehyde substrate. Potency, µM (top dose mostly 75.3 µM), inactives show at the top dose activity, negative = inhibition, usual class: inhibitors. 7.3% of 220,000 active. AID 1030; active = well fitted inhibition curve with a large enough effect, not every such curve was filed as active; inconclusive = small, poorly fitted or top-dose-only effect, or another doubt; inactive = no such curve, though single readings can be large or run the other way;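 note: plate controls were no enzyme wells and a reference inhibitor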
PLK1 PBD inh: PLK1 (human) polo-box domain binding inhibition | 2.8% of 360,000 active | Potency, µM, for the others: max response, negative = inhibition, usual class: inhibitors | Plk1 PBD binding of FITC phosphopeptide, fluorescence polarization; note: series mostly up to about 57 µM; nearly all actives have a fitted effect of over 65% in size
RORg inh: inhibitors of mouse ROR gamma transcriptional activity; P51450; Drosophila S2 Gal4-RORgamma UAS-luciferase reporter, 20 h; Potency, µM (series often up to 53.6 µM), for the others: top-dose activity change, negative = inhibition, most hits filed as inhibitors; 5.4% of 310,000 active; AID 2551; note: nearly all actives have a fitted effect of over 60% in size
Target sequence (P51450 whole entry, looked up, the tested form may be a part): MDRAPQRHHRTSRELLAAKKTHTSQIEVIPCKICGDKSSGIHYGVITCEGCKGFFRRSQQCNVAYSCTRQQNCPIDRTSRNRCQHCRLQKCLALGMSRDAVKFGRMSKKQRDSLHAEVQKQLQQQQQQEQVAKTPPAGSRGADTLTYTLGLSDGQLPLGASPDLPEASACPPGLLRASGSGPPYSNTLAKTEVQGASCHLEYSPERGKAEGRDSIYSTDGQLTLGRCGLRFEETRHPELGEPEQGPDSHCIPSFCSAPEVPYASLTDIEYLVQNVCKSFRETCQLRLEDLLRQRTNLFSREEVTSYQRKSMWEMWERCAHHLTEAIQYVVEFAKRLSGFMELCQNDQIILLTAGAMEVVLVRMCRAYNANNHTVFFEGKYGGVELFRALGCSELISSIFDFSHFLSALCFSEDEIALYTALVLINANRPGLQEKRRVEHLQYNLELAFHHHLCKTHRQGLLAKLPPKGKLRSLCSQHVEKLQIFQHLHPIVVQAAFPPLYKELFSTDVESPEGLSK
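ROR gamma transcriptional activity was tracked as Gal4-UAS luciferase output in stably transfected Drosophila Schneider cells, with compound added 1 hr before 700 uM copper sulfate induction and a 20 hr ambient-temperature incubation.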
Sfp inh: inhibitors of Bacillus subtilis Sfp phosphopantetheinyl transferase. Q9F4F7. Biochemical Sfp PPTase activity, qHTS. Potency, µM, for inactives: largest response in the series, negative = inhibition, most hits filed as inhibitors. 3.5% of 310,000 active;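 note: the enzyme is Sfp with the accession as filed and its product quenches rhodamine fluorescence; 0% = enzyme reaction without inhibitor and -100% = no enzyme wells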
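Buffer: 50 mM Hepes-Na pH 7.6, 10 mM MgCl2, 0.01% Nonidet P-40, 0.01% BSA. Enzyme 15 nM, pre-exposed to compound 15 min; substrates then added and fluorescence change tracked over 30 min.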
Gal4-VP16 FLuc: counter-screen for ROR gamma inhibitors: Gal4-VP16 reporter | Potency, µM (highest dose often 53.6 µM), for the others: top-dose activity, negative = inhibition, usual class: inhibitors | 3.5% of 310,000 active | Drosophila S2 Gal4-VP16 UAS-luciferase, luminescence, 20 h;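 note: Gal4-VP16 expression switched on by copper sulfate through the metallothionein promoter; nearly all actives have a fitted effect of over 50% in size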
Numbers without * were called inactive; ? = inconclusive; . = no result given; [ ] = another dose, or the depositor's remark. Hits are enriched below; roughly 12% of the tested compounds scored in any of these assays. Unless noted, calls come from the whole dose curve; as a rule, active = well fitted curve in the direction sought with a large enough effect; inconclusive = small, poorly fitted or top-dose-only effect, or another doubt; inactive = no such curve, though single readings can be large; an effect the other way counts as inactive or inconclusive. Unless noted, % is set by controls: 0 for no effect and ±100 for the full control effect; potency is the fitted concentration of half-maximal effect.

SMILES | ALDH1A1 block | PLK1 PBD inh | RORg inh | Sfp inh | Gal4-VP16 FLuc
COc1ccc(CNC(=S)Nc2ccc(S(N)(=O)=O)cc2)cc1 | 28.2µM* | 23.8µM* | 33.1% | 50.1µM* | 3.3%
Cc1oc(-c2ccc3c(c2)OCCO3)cc1C(=O)NC(Cc1ccccc1)C(=O)O (configuration not stated) | ? | ? | -15.8% | 22.4µM* | -12.1%
C[C@@H]1O[C@H](O[C@@H]2C(O)[C@H](O)[C@@H](CO)O[C@H]2Oc2cc(O)c3c(=O)cc(-c4ccc(O)cc4)oc3c2)[C@H](O)[C@H](O)[C@H]1O (some centres not stated) | . | . | 11.0% | 4.3% | -10.4%
CCN1C(=S)N[C@@H](c2cccc(F)c2)C(C(=O)OC)=C1C | . | -2.5% | 5.01µM* | 18.9% | 11.2µM*
O=C(Cn1cnc2ccccc21)N/N=C/c1cccs1 | 6.8% | -4.6% | -42.0% | -3.9% | 1.3%
COc1ccc(/C=N/NC(=O)c2ccncc2)cc1CN1CCOCC1 | . | 1.5% | -16.1% | 23.4% | -1.2%
COc1ccccc1/C=C/C(=O)c1cc(Br)ccc1OC(=O)c1ccco1 | . | 23.8µM* | . | . | .
CC(=O)c1ccc(S(=O)(=O)N2CCN(c3ccnc4cc(Cl)ccc34)CC2)cc1 | . | -4.0% | . | . | .
COc1cc(OC)cc(C(=O)NC(=S)Nc2ccc(Cl)c(C(=O)O)c2)c1 | -4.0% | -12.7% | -15.0% | -24.5% | -7.4%
CCCCCSc1nc2c(cnn2-c2ccc(F)cc2)c(=O)[nH]1 | . | 26.7µM* | 12.2% | 1.4% | 6.3%
Cc1ccc(C2=NOC(=O)/C2=C\c2ccccc2)cc1 | . | 3.36µM* | . | . | .
Cc1nc2c(-c3ccccc3)c(C)[nH]n2c(=O)c1Cc1ccccc1 | -5.5% | -6.3% | 2.82µM* | 15.6% | 7.08µM*
Cc1ccc2nc(-c3ccco3)c(CC(C)(C)C)n2c1 | . | -15.1% | . | . | .
O=C(Nc1ccc2c(c1)OCO2)c1cc(-c2cccc(O)c2)on1 | . | -3.0% | 7.08µM* | -3.7% | 14.1µM*
CCOc1ccc(C(=O)Nc2ccc(NC(=O)c3ccccc3)cc2)cc1Br | . | -8.2% | -0.9% | 10.0% | -2.5%
COc1ccc(/C=C2/SC(=O)N(CC(O)Cn3c4ccccc4c4ccccc43)C2=O)cc1 (configuration not stated) | ? | 29.9µM* | 6.0% | 10.4% | 7.1%
COc1ccc(-n2c(-c3cnccn3)n[nH]c2=S)cc1 | -3.7% | -6.3% | ? | 50.1µM* | -10.2%
CN(CC(=O)NCc1ccco1)S(=O)(=O)c1ccc(F)cc1 | . | -4.2% | -5.9% | -3.4% | 3.2%
CCOc1ccc2nc(NC(=S)NCc3ccccc3)sc2c1 | ? | 26.7µM* | 2.24µM* | ? | 2.82µM*
O=[N+]([O-])c1ccc2c(c1)C(O)n1nc(-c3ccc(Cl)cc3Cl)nc1S2 (configuration not stated) | -10.3% | -3.3% | 11.2µM* | 24.2% | ?
CN(C)CCCN(C(=O)c1ccc(S(=O)(=O)N2CCc3ccccc32)cc1)c1nc2ccc(F)cc2s1 | . | 2.5% | -41.9% | ? | -23.0%
N#Cc1c(N)c(C#N)c(-c2ccc(O)cc2)c2c1CCCC2 | ? | -6.7% | -0.8%[10 µM] | -4.5% | ?
O=c1[nH][nH]c2c1[C@H](c1ccc(Cl)cc1)O[C@H](C1CC1)C2 | . | 11.9µM* | . | . | .
O=C(O)CCCn1cc(NC(=O)COc2cc(F)ccc2[N+](=O)[O-])cn1 | 2.4% | -3.0% | -42.5% | -3.3% | 0.501µM*
Cc1cc(C(F)(F)F)c2c(N)c(C(=O)NCc3ccc(Cl)cc3)sc2n1 | . | -6.8% | . | . | .
SMILES | ALDH1A1 block | PLK1 PBD inh | RORg inh | Sfp inh | Gal4-VP16 FLuc
C#CCSc1cc(C(F)(F)F)nc(-c2ccccn2)n1 | ? | -8.5% | 10µM* | -7.4% | -6.3%
CC(=O)Nc1sc(/C(C#N)=C/c2ccc(Cl)c(Cl)c2)nc1-c1ccc(C)cc1 | -14.3% | 27.3% | -1.6% | 15.8µM* | -10.1%
Clc1ccc(CN2CCN(/N=C/c3ccco3)CC2)cc1 | ? | -1.4% | 0.8% | 3.3% | 7.4%
COc1ccccc1-c1cnc(C(O)c2cccc(F)c2)[nH]1 (configuration not stated) | . | -1.7% | . | . | .
C=CCOC(=O)C1=C(C)Nc2nnnn2C1c1cccs1 (configuration not stated) | 6.31µM* | -1.8% | -0.9% | 10.8% | 5.2%
CCOC(=O)c1c(NC(=O)c2cc(-c3ccc(O)cc3)on2)sc(C(C)=O)c1C | 22.4µM* | 0.1% | 7.5% | -29.0% | -9.0%
CC(C)CCN1NC2(CCCC(C)C2)NC1=S (configuration not stated) | . | 0.8% | 7.08µM* | 70.8µM* | -29.7%
O=C1CCC(C(=O)OCC(=O)Nc2ccc(SC(F)F)cc2)=NN1 | . | -27.5% | . | . | .
COc1ccc(S(=O)(=O)N(C)CC(=O)NC2CCCCC2)cc1Cl | -2.1% | 0.9% | 3.8% | 6.6% | -0.8%
COc1ccc(CC(=O)NNC(=O)Cc2ccc(OC)cc2)cc1 | -9.4% | . | -5.9% | -4.8% | 3.1%
COc1ccccc1/C=C/C=N/n1c(COc2ccccc2)n[nH]c1=S | ? | ? | 3.55µM* | 11.3% | -22.8%
CCCN1C(=O)C(O)(C2CC(=O)CC(C)(C)O2)c2ccccc21 (configuration not stated) | 0.794µM* | -4.8% | -10.7% | 16.3% | -12.7%
O=C(c1cc2ncc(Br)cn2n1)N1CCOCC1 | 3.0% | -6.4% | -5.5% | 9.9% | 1.9%
CCOc1cc(/C=C2\SC(=N)N(c3nonc3N)C2=O)ccc1OCCN1CCOCC1 | 6.0% | -6.0% | 3.16µM* | -6.2% | ?
N#CCCn1c(=O)c(CCc2ccccc2)nc2cnc(N3CCOCC3)nc21 | ? | . | 2.5% | 7.3% | 3.2%
CC(=O)Nc1ccc(C=NNc2ccc(S(=O)(=O)Nc3ccccc3C(=O)O)cc2[N+](=O)[O-])cc1 | . | 21.2µM* | . | . | .
CC(C)(C)OC(=O)N1C[C@H](O)C[C@H]1C(=O)OCC(=O)c1ccc([N+](=O)[O-])cc1 | . | 21.2µM* | 11.9% | -4.0% | 3.2%
Cc1onc(-c2ccccc2Cl)c1C(=O)NC(=S)Nc1ccc(C(C)(C)C)cc1 | . | 3.3% | 7.94µM* | 1.7% | 12.6µM*
C/C(=N\NC(=O)c1ccc(N(C)C)cc1)c1ccc(C)cc1C | -12.4% | -3.2% | -2.2% | -5.3% | -5.6%
COc1cccc(C(O)c2ncc(-c3cccc(C(F)(F)F)c3)[nH]2)c1 (configuration not stated) | . | 0.1% | . | . | .
CSc1ccc(Cn2c(C)c(C(=O)NCc3ccc4c(c3)OCO4)sc2=O)cc1 | . | -5.6% | . | . | .
COc1cc(C(=O)OCCN2CCCCC2)ccc1O | 12.2% | -8.3% | -0.9% | 14.6% | -6.4%

From PubChem
